Experiment [1] deals with Calcium/calmodulin-dependent protein kinase type II subunit alpha (Homo sapiens) (UniProt Q9UQM7). Conditions: at 1 µM.
The target of experiment [2] is Calcium/calmodulin-dependent protein kinase type II subunit delta (Homo sapiens) (UniProt Q13557). The note with it: at 0.1 µM.
Experiment [3] has the same target. The note with it: at 1 µM.
In experiment [4] the target is T1, Calcium/calmodulin-dependent protein kinase type IV (Homo sapiens) (UniProt Q16566).
T1 sequence (whole entry): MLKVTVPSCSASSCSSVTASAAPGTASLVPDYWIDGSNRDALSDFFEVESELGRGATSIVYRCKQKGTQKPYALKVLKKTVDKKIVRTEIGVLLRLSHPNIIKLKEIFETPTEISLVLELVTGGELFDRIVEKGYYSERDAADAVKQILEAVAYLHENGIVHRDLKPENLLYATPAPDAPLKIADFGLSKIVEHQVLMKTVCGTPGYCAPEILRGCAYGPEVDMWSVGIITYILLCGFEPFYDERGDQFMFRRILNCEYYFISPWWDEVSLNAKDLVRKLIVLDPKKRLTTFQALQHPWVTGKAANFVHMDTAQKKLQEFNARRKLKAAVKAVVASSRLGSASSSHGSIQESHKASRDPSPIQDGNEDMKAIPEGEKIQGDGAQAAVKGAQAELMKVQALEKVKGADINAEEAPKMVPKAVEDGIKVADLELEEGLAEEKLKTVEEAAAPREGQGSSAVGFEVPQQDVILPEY
Conditions: at 0.1 µM.

For experiment [5], the target named is T1, Calcium/calmodulin-dependent protein kinase type IV (Homo sapiens). Conditions: at 1 µM.
Experiment [6] addresses T2, Serine/threonine-protein kinase Chk1 (Homo sapiens) (UniProt O14757).
T2 sequence (whole entry): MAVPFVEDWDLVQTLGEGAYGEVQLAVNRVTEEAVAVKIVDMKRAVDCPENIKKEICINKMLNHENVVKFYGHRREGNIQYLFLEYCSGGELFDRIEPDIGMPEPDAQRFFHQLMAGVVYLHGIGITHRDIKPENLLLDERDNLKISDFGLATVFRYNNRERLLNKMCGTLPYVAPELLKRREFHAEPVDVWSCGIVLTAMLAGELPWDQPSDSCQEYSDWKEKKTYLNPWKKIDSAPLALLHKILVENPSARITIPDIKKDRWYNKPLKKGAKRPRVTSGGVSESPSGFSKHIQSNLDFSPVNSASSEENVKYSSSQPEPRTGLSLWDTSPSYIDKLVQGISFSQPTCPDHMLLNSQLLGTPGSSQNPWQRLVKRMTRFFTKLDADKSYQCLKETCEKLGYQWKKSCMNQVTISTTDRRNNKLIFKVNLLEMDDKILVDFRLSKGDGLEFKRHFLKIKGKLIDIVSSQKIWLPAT
Conditions: at 0.1 µM.

Experiment [7] has as its target T2, Serine/threonine-protein kinase Chk1 (Homo sapiens). The note with it: at 1 µM.
In experiment [8] the target is Serine/threonine-protein kinase Chk2 (Homo sapiens) (UniProt O96017). The note with it: at 0.1 µM.
Experiment [9] shares this target. The note with it: at 1 µM.
In experiment [10] the target is Death-associated protein kinase 1 (Homo sapiens) (UniProt P53355). Conditions: at 0.1 µM.
Chain of Death-associated protein kinase 1 (Homo sapiens) (P53355 whole entry, looked up): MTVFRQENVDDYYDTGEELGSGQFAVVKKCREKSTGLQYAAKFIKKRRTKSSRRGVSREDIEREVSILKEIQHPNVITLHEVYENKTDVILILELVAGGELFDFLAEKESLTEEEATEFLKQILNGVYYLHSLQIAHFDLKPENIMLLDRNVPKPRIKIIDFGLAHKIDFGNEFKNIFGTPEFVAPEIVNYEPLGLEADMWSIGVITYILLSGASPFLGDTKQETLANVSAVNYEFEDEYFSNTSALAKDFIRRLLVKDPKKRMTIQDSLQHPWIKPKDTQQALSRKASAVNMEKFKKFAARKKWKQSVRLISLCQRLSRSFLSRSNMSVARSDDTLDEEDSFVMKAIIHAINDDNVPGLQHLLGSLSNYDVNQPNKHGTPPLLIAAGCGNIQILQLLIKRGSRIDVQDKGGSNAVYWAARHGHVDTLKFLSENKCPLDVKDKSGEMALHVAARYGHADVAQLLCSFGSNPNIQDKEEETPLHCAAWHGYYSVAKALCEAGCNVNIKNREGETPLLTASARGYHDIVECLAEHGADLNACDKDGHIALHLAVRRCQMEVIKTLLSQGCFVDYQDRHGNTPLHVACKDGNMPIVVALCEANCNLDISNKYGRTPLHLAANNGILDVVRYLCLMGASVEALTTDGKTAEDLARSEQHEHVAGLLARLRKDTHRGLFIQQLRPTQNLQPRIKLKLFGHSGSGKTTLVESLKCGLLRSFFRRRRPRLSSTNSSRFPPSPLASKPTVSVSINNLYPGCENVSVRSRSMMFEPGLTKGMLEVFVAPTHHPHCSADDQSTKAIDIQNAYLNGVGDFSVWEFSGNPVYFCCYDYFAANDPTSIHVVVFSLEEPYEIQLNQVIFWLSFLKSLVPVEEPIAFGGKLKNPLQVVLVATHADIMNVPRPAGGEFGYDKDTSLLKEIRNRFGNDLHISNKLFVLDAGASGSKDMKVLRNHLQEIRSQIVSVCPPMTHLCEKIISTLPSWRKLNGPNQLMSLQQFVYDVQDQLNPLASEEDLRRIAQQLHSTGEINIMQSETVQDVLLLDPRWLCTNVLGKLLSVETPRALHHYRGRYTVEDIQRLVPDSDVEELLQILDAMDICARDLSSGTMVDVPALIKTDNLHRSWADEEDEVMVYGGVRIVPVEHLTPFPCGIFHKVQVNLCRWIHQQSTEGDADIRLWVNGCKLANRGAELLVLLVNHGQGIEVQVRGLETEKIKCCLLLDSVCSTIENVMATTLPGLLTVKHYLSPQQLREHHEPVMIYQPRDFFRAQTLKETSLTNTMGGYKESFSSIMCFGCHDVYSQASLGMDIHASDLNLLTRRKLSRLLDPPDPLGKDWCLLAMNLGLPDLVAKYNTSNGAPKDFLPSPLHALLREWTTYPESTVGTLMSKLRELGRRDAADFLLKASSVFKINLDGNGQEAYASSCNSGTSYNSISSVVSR
For experiment [11] the target is unchanged. The note with it: at 1 µM.
In experiment [12] the target is T3, Serine/threonine-protein kinase DCLK2 (Homo sapiens) (UniProt Q8N568).
T3 sequence (whole entry): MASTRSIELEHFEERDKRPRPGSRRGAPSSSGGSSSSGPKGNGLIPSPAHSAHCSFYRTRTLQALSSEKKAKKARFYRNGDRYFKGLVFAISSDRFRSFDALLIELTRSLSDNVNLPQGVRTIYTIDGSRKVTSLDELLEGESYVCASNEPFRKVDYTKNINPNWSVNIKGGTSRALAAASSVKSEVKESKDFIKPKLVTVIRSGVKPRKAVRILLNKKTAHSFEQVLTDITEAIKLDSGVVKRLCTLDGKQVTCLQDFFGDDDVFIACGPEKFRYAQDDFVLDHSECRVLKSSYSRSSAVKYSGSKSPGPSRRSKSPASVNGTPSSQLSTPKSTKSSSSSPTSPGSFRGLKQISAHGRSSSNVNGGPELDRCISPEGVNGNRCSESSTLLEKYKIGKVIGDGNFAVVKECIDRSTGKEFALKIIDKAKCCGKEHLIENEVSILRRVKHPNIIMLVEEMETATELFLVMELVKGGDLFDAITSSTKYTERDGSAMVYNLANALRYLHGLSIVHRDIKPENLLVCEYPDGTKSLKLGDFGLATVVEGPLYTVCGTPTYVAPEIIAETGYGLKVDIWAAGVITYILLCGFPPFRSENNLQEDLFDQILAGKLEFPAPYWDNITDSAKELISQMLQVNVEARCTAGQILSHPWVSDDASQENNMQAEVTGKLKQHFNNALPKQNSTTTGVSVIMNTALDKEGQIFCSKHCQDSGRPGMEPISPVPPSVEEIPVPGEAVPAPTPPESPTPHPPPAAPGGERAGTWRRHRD
Conditions: at 0.1 µM.

The target in experiment [13] is T3, Serine/threonine-protein kinase DCLK2 (Homo sapiens). The note with it: at 1 µM.
In experiment [14] the target is MAP kinase-activated protein kinase 2 (Homo sapiens) (UniProt P49137). Conditions: at 0.1 µM.
Chain of MAP kinase-activated protein kinase 2 (Homo sapiens) (P49137 whole entry, looked up): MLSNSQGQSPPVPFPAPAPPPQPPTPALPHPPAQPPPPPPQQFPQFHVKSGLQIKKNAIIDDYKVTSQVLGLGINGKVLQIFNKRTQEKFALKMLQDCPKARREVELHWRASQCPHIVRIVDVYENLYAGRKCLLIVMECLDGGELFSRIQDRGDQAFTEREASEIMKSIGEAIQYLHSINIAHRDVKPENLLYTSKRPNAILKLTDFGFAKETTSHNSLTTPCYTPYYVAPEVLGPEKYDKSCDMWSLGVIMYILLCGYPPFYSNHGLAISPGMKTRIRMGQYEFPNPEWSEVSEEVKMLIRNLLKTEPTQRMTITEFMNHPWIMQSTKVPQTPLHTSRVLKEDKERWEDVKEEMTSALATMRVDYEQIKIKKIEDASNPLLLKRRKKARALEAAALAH
Experiment [15] has the same target. Conditions: at 1 µM.
In experiment [16] the target is MAP kinase-activated protein kinase 3 (Homo sapiens) (UniProt Q16644). Conditions: at 0.1 µM.
Chain of MAP kinase-activated protein kinase 3 (Homo sapiens) (Q16644 whole entry, looked up): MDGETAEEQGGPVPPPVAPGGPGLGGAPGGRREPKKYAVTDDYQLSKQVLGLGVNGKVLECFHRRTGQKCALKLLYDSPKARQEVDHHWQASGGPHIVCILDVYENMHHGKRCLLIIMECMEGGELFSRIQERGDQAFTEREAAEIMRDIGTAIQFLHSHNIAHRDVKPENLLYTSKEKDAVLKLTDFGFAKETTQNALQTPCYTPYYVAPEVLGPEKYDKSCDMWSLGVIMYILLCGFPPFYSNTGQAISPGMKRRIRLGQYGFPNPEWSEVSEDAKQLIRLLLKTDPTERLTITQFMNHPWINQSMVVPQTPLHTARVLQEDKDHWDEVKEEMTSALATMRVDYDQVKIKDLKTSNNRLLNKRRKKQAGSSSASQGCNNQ
For experiment [17] the target is unchanged. The note with it: at 1 µM.
The target of experiment [18] is Serine/threonine-protein kinase MARK1 (Homo sapiens) (UniProt Q9P0L2). The note with it: at 0.1 µM.
Chain of Serine/threonine-protein kinase MARK1 (Homo sapiens) (Q9P0L2 whole entry, looked up): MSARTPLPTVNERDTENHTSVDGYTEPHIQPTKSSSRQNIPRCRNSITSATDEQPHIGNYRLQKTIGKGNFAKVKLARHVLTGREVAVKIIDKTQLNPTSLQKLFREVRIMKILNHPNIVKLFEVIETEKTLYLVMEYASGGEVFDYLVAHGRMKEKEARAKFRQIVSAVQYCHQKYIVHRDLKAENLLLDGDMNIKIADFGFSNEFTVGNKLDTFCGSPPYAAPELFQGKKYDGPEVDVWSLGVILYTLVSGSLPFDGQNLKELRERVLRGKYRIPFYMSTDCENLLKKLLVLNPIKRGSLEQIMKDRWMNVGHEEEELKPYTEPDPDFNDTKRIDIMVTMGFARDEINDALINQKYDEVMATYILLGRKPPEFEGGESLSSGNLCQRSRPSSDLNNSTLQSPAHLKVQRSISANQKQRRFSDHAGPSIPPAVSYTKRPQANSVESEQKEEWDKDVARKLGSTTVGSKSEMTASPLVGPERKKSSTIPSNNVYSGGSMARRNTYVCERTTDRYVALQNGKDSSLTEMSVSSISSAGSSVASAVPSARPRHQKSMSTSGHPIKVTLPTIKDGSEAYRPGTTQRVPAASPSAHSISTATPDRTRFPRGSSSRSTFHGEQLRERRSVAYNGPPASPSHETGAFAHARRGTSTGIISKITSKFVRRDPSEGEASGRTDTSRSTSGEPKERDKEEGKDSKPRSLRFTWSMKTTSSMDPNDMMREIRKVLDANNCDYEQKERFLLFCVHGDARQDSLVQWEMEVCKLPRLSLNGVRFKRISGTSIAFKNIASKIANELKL
For experiment [19] the target is unchanged. Conditions: at 1 µM.
Experiment [20] addresses MAP/microtubule affinity-regulating kinase 3 (Homo sapiens) (UniProt P27448). Conditions: at 0.1 µM.

Chain of Calcium/calmodulin-dependent protein kinase type II subunit alpha (Homo sapiens) (Q9UQM7 whole entry): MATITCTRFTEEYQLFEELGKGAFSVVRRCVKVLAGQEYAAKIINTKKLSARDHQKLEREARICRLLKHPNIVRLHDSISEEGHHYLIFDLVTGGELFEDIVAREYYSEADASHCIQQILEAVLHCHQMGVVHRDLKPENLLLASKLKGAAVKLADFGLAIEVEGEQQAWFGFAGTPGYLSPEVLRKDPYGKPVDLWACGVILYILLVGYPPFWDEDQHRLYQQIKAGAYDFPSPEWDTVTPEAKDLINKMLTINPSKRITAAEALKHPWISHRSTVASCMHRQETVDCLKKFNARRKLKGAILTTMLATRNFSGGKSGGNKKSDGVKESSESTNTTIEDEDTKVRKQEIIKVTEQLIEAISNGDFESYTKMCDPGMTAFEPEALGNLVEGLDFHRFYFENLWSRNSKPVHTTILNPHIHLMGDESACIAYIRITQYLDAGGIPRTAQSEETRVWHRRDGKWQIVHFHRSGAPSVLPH
Chain of Calcium/calmodulin-dependent protein kinase type II subunit delta (Homo sapiens) (Q13557 whole entry): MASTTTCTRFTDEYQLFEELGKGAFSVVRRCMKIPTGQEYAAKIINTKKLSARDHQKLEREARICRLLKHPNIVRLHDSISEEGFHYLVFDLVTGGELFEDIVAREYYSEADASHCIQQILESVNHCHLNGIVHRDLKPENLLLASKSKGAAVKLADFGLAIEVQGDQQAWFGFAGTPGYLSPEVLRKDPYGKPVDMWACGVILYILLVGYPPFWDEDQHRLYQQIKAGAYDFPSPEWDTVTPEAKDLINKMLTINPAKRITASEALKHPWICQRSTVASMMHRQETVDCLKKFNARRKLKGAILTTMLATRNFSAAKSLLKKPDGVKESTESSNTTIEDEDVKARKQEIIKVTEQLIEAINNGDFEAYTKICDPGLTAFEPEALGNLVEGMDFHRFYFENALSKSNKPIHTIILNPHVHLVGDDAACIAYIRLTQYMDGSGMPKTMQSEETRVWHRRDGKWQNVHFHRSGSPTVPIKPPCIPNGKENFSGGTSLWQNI
Chain of MAP/microtubule affinity-regulating kinase 3 (Homo sapiens) (P27448 whole entry, looked up): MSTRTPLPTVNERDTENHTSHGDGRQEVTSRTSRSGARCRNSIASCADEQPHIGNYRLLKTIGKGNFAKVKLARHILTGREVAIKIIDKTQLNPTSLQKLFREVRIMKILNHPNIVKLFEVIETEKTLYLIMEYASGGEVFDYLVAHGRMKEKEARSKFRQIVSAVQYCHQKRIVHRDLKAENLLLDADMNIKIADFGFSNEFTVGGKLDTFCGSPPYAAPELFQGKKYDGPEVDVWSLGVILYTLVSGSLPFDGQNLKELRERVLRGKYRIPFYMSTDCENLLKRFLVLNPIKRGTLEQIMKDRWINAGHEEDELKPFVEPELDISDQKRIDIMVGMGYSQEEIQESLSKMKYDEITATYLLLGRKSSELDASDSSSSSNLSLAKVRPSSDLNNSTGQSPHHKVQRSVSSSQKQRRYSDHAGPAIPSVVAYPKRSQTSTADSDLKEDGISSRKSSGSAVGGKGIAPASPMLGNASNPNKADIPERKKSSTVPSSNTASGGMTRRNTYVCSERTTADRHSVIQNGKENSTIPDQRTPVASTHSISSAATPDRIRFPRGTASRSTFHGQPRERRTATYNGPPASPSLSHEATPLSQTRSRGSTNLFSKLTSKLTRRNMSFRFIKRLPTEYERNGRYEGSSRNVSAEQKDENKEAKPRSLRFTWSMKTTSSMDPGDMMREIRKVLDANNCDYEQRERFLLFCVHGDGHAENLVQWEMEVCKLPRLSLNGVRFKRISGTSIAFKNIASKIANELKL

For the molecule `Nc1ncc(-c2cccc(S(N)(=O)=O)c2)c2scc(-c3ccc(F)c(Cl)c3)c12`, the inhibition (as a rule, the drop in the measured response relative to a control, in per cent) in experiment [1] turned out to be 0.53%; in [2], 3.74%; in experiment [3] it was 2.95%; in experiment [4], 1.75%; in experiment [5] it was 1.03%; in [6], 5.24%. Further, the inhibition came to 2.44% in experiment [7]; 3.46% in experiment [8]; 7.7% in experiment [9]; 5.41% in experiment [10]; 3.2% in [11]; 0.41% in [12]. In addition, the inhibition in experiment [13] was 0.61%; in experiment [14], 1.76%; in experiment [15] it was 1.12%; in experiment [16], 6%; in experiment [17], 15.7%; in experiment [18], 3.57%. Besides, the values for the inhibition in experiment [19] and in [20] were 5.62% and -0.65%, respectively.
As for `CS(=O)(=O)CCNCc1coc(-c2ccc3ncnc(Nc4ccc(OCc5ccccc5)cc4)c3c2)c1`, the inhibition in [1] is 6.16%; in experiment [2] it was 2.95%; in experiment [3], 3.61%; in [4] it was 2.14%; in experiment [5] it was 3.11%; in experiment [6], 1.85%. Besides, the inhibition was 3.43% in experiment [7]; 5.28% in [8]; 28.8% in [9]; 2.7% in experiment [10]; 1.73% in [11]; -0.36% in experiment [12]. Besides, the inhibition in experiment [13] was 0.64%; in experiment [14], 1.33%; in experiment [15], 1.98%; in experiment [16] it was 2.6%; in experiment [17], 1.32%; in experiment [18], 2.05%. For the same molecule, the inhibition in experiment [19] worked out at 1.62%; in experiment [20], 1.54%.
In the case of `COC(=O)Nc1nc2ccc(S(=O)(=O)c3ccc(NC(=O)Nc4cc(C(F)(F)F)ccc4F)cc3)cc2[nH]1`, the inhibition is 3.22% in [1]; 3.61% in [2]; 3.6% in [3]; -0.05% in experiment [4]; 0.07% in experiment [5]; 1.24% in experiment [6]. Moreover, the inhibition was 3.43% in experiment [7]; 1.62% in experiment [8]; 1.94% in experiment [9]; 3.73% in experiment [10]; 5.43% in [11]; -0.62% in experiment [12]. Moreover, the inhibition in experiment [13] is -0.64%; in experiment [14], 0.59%; in [15] it was 1.63%; in [16], 1.8%; in experiment [17], 3.35%; in experiment [18], 2.26%. Moreover, the values for the inhibition in experiment [19] and in experiment [20] were 2.1% and 3.97%, respectively.
As for `Cc1ccc(O)cc1Nc1ccnc2cc(-c3ccccn3)ccc12`, the inhibition in experiment [1] was 5.11%; in experiment [2], 4.51%; in [3], 6.51%; in experiment [4], -0.2%; in [5], 0.26%; in experiment [6], 4.18%. For the same molecule, the inhibition worked out at 4.5% in [7]; 3.95% in experiment [8]; 5.81% in experiment [9]; 3.99% in experiment [10]; 5.29% in experiment [11]; 1.56% in experiment [12]. The inhibition in experiment [13] worked out at 2.1%; in experiment [14], 1.91%; in [15], 1.68%; in [16], 7.63%; in [17], 19.4%; in [18], 4.13%. Moreover, the figures for the inhibition in [19] and in experiment [20] were 6.28% and 4.39%, respectively.
In the case of `COc1ccc2[nH]c3c4[nH]c5ccc(OC)cc5c4c4c(c3c2c1)C(=O)NC4=O`, the inhibition in [1] is 22.9%; in experiment [2], 17.4%; in experiment [3], 57.6%; in [4] it was -5.78%; in [5], -3.69%; in experiment [6], 22.4%. Further, the inhibition in [7] worked out at 65.6%; in experiment [8] it was 81.2%; in experiment [9] it was 83.4%; in [10] it was 2%; in experiment [11] it was 24.8%; in experiment [12], 1.24%. The inhibition in experiment [13] came to 2.81%; in experiment [14], 2.61%; in experiment [15], 5.29%; in [16] it was 5.01%; in [17] it was 6.04%; in experiment [18], 7.99%. Besides, the inhibition was 38.8% in experiment [19] and 3.92% in experiment [20].
For the molecule `NS(=O)(=O)c1ccc(N/N=C2\C(=O)Nc3ccc4ncccc4c32)cc1`, the inhibition in experiment [1] came to 7.93%; in [2], 4.26%; in [3] it was 18.3%; in experiment [4], 1.9%; in experiment [5] it was 2.53%; in experiment [6], 7.46%. Also, the inhibition in experiment [7] is 41.1%; in [8] it was 5%; in [9], 26.3%; in experiment [10] it was 10.9%; in [11], 63%; in [12] it was -1.4%. The inhibition in experiment [13] worked out at 7.76%; in experiment [14], 0.89%; in experiment [15], 1.9%; in experiment [16] it was 2.79%; in [17], 3.84%; in [18], 12.8%. Further, the figures for the inhibition in experiment [19] and in [20] were 52.9% and 8.25%, respectively.
For the molecule `CNC(=O)c1cc(-c2ccc(F)cc2)cc(-c2ccc(S(=O)(=O)N3CCCC3)cc2)c1N`, the inhibition in [1] was 1.06%; in experiment [2] it was 3.1%; in experiment [3], 3.89%; in experiment [4], -1.57%; in experiment [5] it was 1.17%; in experiment [6], 8.01%. Besides, the inhibition is 11.8% in [7]; 6.61% in experiment [8]; 8.16% in experiment [9]; 10.6% in experiment [10]; 9.63% in [11]; -1.53% in experiment [12]. Also, the inhibition in experiment [13] is -0.01%; in [14], 4.47%; in experiment [15] it was 5.35%; in [16], 7.55%; in experiment [17], 9.54%; in experiment [18], 2.14%. For the same molecule, the inhibition amounted to 3.58% in experiment [19] and 1.73% in experiment [20].

The values above are taken from ChEMBL document CHEMBL1961873, “Compounds: GSK PKIS; Assays: Nanosyn kinase panel” (2012).
